Potency and affinity values are given separately. Activity calls are given as the source filed them. A call without a number means that no potency is given here. The rule behind the calls is not given here.
molecular target: CAAX prenyl protease 2 (Homo sapiens) (UniProt Q9Y256); test: human Rce1 protease inhibitors, dose response, biochemical, yeast membranes, quenched-peptide fluorescence, cherry-pick (AID 588849); settings: yeast membrane fractions expressing human Rce1, quenched-peptide fluorescence, 4 h; series mostly up to 10 µM
Sequence (Q9Y256 whole entry, looked up): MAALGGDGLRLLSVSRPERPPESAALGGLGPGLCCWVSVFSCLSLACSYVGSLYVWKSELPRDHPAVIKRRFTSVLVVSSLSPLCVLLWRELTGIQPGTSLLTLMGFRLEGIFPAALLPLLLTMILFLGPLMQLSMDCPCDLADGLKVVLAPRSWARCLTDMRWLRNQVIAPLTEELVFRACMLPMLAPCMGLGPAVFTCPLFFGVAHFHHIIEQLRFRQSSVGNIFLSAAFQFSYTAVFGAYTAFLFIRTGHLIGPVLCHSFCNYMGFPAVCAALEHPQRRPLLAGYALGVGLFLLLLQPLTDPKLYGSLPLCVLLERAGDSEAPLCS

Row | SMILES | outcome
1 | O=C1NC(c2ccc(Br)cc2)Nc2ccccc21 (stereo not drawn) | inactive
2 | Cc1c(Cl)c([N+](=O)[O-])nn1CC(=O)N1CCCc2ccccc21 | inactive
3 | CCCCNC(=O)c1cc2c(=O)n3cccc(C)c3nc2n(Cc2ccccc2)c1=N | inactive
4 | COc1ccc(NS(=O)(=O)c2c(C)cc(C)cc2C)cc1 | inactive
5 | CCCCCCCCCC[N+](C)(C)CC/C=C1/c2ccccc2Sc2ccc(Cl)cc21 | inactive
6 | C[C@@]12CCC=C[C@H]1[C@H](c1ccc(/C=C/c3ccccc3)cc1F)N(Cc1ccccc1)C2=O | inactive
7 | O=C(Nc1cccc2ncccc12)c1cccnc1 | inactive
8 | O=C(NCCc1cccnc1)c1cc(COc2ccc(F)cc2Cl)on1 | inactive
9 | Cc1ccc(OCCn2c3ccccc3n3nc(C)c(=O)nc23)cc1 | inactive
10 | O=C(C(Cc1ccccc1)N1C(=O)c2ccccc2C1=O)N1c2ccccc2CCc2ccccc21 (stereo not drawn) | inactive
11 | CCCCNC(=S)N=Nc1c(O)n(Cc2ccccc2)c2ccccc12 | inactive
12 | O=C(c1cn(-c2ccccc2)nc1-c1cccs1)N1CCN(c2ccccc2)CC1 | inactive
13 | COCCN1C(=O)/C(=C/c2ccc(Oc3ccc([N+](=O)[O-])cn3)c(OC)c2)SC1=Nc1ccccc1 | inactive
14 | O=C(COc1ncnc2cc([N+](=O)[O-])ccc12)NC(=O)NC1CCCCC1 | inactive
15 | CCN(C(=O)COC(=O)c1cc(-c2cccs2)nc2ccccc12)C1CCS(=O)(=O)C1 (stereo not drawn) | inactive
16 | CC(=O)C(C)Oc1ccc2c3c(c(=O)oc2c1)CCCC3 (stereo not drawn) | inactive
17 | Cc1ccc(N=Cc2c(O)n(C)c(=O)n(C)c2=O)nc1 | inactive
18 | COc1cc2cc(C(=O)O)[nH]c2c(OC)c1OC | inactive
19 | CN(C)CCN(C(=O)c1ccc2ccccc2c1)c1nc2ccc(Br)cc2s1 | inactive

Row | SMILES | outcome
20 | Cc1ccc(NC(=O)CCc2ccc(S(=O)(=O)NC3CCCCC3)cc2)cc1 | inactive
21 | CC1(C)CC2CC(C)(CN2S(=O)(=O)c2ccc(N)cc2)C1 (stereo not drawn) | inactive
22 | CC(=O)c1c(C)[nH]c(C(=O)OCc2ccc(Br)cc2)c1C | inactive
23 | CC1CCc2c(sc(NC(=O)COC(=O)c3ccccc3NCc3ccco3)c2C#N)C1 (stereo not drawn) | inactive
24 | CCn1cc(/C=C(\NC(=O)c2ccccc2Cl)C(=O)N2CCOCC2)c2ccccc21 | inactive
25 | C=CCc1cccc(/C=N/NC(=O)COc2ccc(-n3cnnn3)cc2)c1O | inactive
26 | COc1cccc2sc3ccc(C#CC4(O)CCCCC4)cc3c(=O)c12 | inactive
27 | c1ccc(Nc2cccc(Nc3ccccc3)n2)cc1 | inactive
28 | CCC(C)(C)c1ccc(OCCCC[n+]2cccc(C)c2C)c(C(C)(C)CC)c1 | inactive
29 | CCCOc1ccccc1C(=O)NCCCC(=O)O | inactive
30 | COc1cccc(-c2cc(C(F)(F)F)n3ncc(S(=O)(=O)c4ccccc4)c3n2)c1 | inactive
31 | COc1c2ccoc2nc2c(OC)cccc12 | inactive
32 | COc1ccc(S(=O)(=O)N(CC(=O)N2CCCC2)Cc2ccccc2)cc1 | inactive
33 | COc1cccc2c(=O)c(C(=O)O)c[nH]c12 | inactive
34 | Cc1ccc2c(C)c(C(=O)N(Cc3ccc(F)cc3)C3CCS(=O)(=O)C3)oc2c1 (stereo not drawn) | inactive
35 | COc1cc(-c2nc3ccccn3c2/N=C/c2cc(OC)c(OC)c(OC)c2)ccc1O | inactive
36 | CCn1c(COc2cccc(C)c2)nnc1SCC(=O)NC1CCCC1 | inactive
37 | O=c1c(-c2ccccc2)c(O)c2ccccc2n1-c1ccccc1 | inactive
38 | COc1ccc(-n2nc(C(=O)NCC(=O)N3CCC(C)CC3)c3ccccc3c2=O)cc1 | inactive

Source: PubChem BioAssay AID588849 (Broad Institute, 2011)
